# Among all 69,000 compounds or so, about 8,600 (12%) showed an effect of 50% or more. Shown is part of a subset that was picked to be rich in strong results.
# System: Plasmodium berghei
# Test: Screen against P. berghei liver stage (PbLuc), transformed with Luciferase, at 10uM
# Assay type: functional, HepG2
# Settings: tested at 10 uM
row,SMILES,INHIBITION
1,Cc1ccc(CN(CCCN(C)C)Cc2cnc(C)n2C)o1,9.93%
2,Cc1cc(CN2CCc3cncnc3C2)on1,-40.5%
3,CCOc1ccc(C(=O)NC2CC2)cc1C,57%
4,CCCOC(=O)N1CCn2nc(-c3nc4ccccc4n3C)cc2C1,61.1%
5,CC(C)N1CCC(C(=O)N2CCN(c3cccc(C(=O)O)c3)CC2)CC1,43.9%
6,CCS(=O)(=O)N1CCc2ccc(NC(=O)Nc3ccc(F)cc3F)cc21,72.6%
7,Cc1cnc(N2CCCC3(CCN(Cc4csc(C)n4)C3=O)C2)nc1 (stereo not drawn),-49.8%
8,Cc1ccc(C(=O)N2C[C@@H](NS(C)(=O)=O)[C@H](C(C)C)C2)cc1O,18%
9,Cc1noc(C)c1CN1CCC2(COCc3cnc(N(C)C)nc32)C1 (stereo not drawn),1.9%
10,Cn1cc(CN2C[C@@H](NC(=O)c3cscn3)[C@H]3OCCC[C@H]32)cn1,-4.88%
11,Cc1cccc(CN2CC3(CCN(C(=O)N(C)C)CC3)OCC2=O)n1,30.3%
12,COC(=O)C(C)N(Cc1cc(=O)n(C)c(=O)n1C)C1CC1 (stereo not drawn),-37.1%
13,CCc1ccc(C(=O)O)cc1S(=O)(=O)Nc1ccc2c(c1)OCCO2,28%
14,COc1cc(NCc2ccc(Cl)cc2)c(-c2nn[nH]n2)cc1OC,22.6%
15,O=C(C1CCOCC1)N1CC[C@@H](O)[C@@H]1Cc1ccncc1,-2.35%
16,CC(=O)NCC(=O)N1CCc2c(CNc3ncccn3)cncc2C1,-2.17%
17,Cc1cccc(C)c1Nc1noc2c1CN(C(=O)c1cn(C)cn1)CC2,25.4%
18,Cc1nc(C)n(C2CCCN(C(=O)CCCc3ccccn3)C2)n1 (stereo not drawn),-11.9%
19,CCc1cnc(CN(C)C2CCN(CCNS(=O)(=O)CC)C2)o1 (stereo not drawn),-42%
20,O=C(CCN1CCCC1c1cccc(F)c1)N1CCc2sccc2C1 (stereo not drawn),9.54%
21,Cc1cnn(C2CCCN(C(=O)c3ccc(NC4CC4)nc3)C2)c1 (stereo not drawn),-22.9%
22,Cc1nccn1CCC1CCNCC1,39.6%
23,CCn1c(CC2CCN(C(=O)c3cc(CC(C)C)on3)CC2)n[nH]c1=O,51.7%
24,CC(C)NC(=O)CCNC(=O)c1cnc(Cc2ccc(F)cc2)s1,10.6%
25,Cc1ccn(CC(=O)Nc2cc(-c3ccncc3)[nH]n2)n1,39.6%
26,CCS(=O)(=O)Cc1nnnn1-c1ccccc1,61.1%
27,OCCN(Cc1ccccc1)Cc1ccsc1,3.96%
28,Cn1cnc2ccc(NC(=O)CC3CCN(C4CCCCC4)CC3)cc21,12.17%

# Reference: ChEMBL document CHEMBL4513216, “Probing the Open Global Health Chemical Diversity Library for Multistage-Active Starting Points for Next-Generation Antimalarials” (ACS Infect Dis, 2020)
